Test results published in PubChem BioAssay (Tox21).
Several values for one entry are separate records, joined by “and”; a condition that tells them apart may be missing. Equal entries are not always repeated. Inconclusive results are not listed. More than one record can exist for a structure, and the calls need not agree. Activity calls are given as the source filed them. Calls follow the shape of the dose curve; as a rule, active = well fitted cell-killing curve with a large enough effect in the repeat runs; inconclusive = weak or mixed curves, or effect the other way; inactive = no such curve, though single readings can be large or run the other way.

Assay: qHTS assay for identifying genotoxic compounds that show differential cytotoxicity against isogenic chicken DT40 cell lines with known DNA damage response pathways - wild type cell line (AID 743012); also: nearly all actives have a fitted effect of over 60% in size
Settings: DT40 wild type chicken cells viability, CellTiter-Glo, 40 h; series mostly up to 68.4 µM
Procedure, shortened: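 CellTiter-Glo luminescence readout of viability in wild type DT40 cells after 40 h compound exposure at 37 C/5% CO2; 300 cells/well; reagent incubated 30 min at room temperature before reading.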
Potency is read from the fitted curve at half-maximal effect.

Row | Compound | Potency
1 | CCCCCCCCCCCC(=O)NCCCN(C)C | 6.11 µM (active)
2 | CCOC(=O)c1nc(C(Cl)(Cl)Cl)n(-c2ccc(Cl)cc2Cl)n1 | 48.6 µM (active)
3 | OCc1c[nH]c2ccccc12 | 30.6 µM (active)
4 | CCCCCCCCCCCCCCCC(=O)OC[C@H](O)[C@H]1OC(=O)C(O)=C1O | inactive
5 | CSc1ccc(/C=C2/C(C)=C(CC(=O)O)c3cc(F)ccc32)cc1 | inactive
6 | c1cc(C(c2ccc(OCC3CO3)cc2)c2ccc(OCC3CO3)cc2)ccc1OCC1CO1 (stereo unspecified) | 24.3 µM (active)
7 | CC(C)OC(=O)c1cc2c(OCC(O)CNC(C)(C)C)cccc2[nH]1 (stereo unspecified) | 23.7 µM (active)
8 | CC[C@H]1O[C@]2(CC[C@@H]1C)C[C@@H]1C[C@@H](C/C=C(\C)C[C@@H](C)/C=C/C=C3\CO[C@@H]4[C@H](O)C(C)=C[C@@H](C(=O)O1)[C@]34O)O2 | 6.06 µM (active)
9 | CCCCc1oc2ccc(NS(C)(=O)=O)cc2c1C(=O)c1ccc(OCCCN(CCCC)CCCC)cc1 | 9.44 µM (active)
10 | CC(C)(C)c1ccc(C(=O)CCCN2CCC(OC(c3ccccc3)c3ccccc3)CC2)cc1 | 4.22 µM (active)
11 | CCCC(c1cc(C(C)(C)C)c(O)cc1C)c1cc(C(C)(C)C)c(O)cc1C | 12.3 µM (active)
12 | CC(C)(C)NC(=O)[C@@H]1C[C@@H]2CCCC[C@@H]2CN1C[C@@H](O)[C@H](Cc1ccccc1)NC(=O)[C@H](CC(N)=O)NC(=O)c1ccc2ccccc2n1 | 26.6 µM (active)
13 | Oc1c(Cl)cc(Cl)c2cccnc12 | 3.76 µM (active)
14 | N=C1N=C(N)c2ccccc21 | 17.2 µM (active)
15 | CCN(CC)CCCC(C)Nc1c2ccc(Cl)cc2nc2ccc(OC)cc12 (stereo unspecified) | 5.31 µM (active)
16 | Cc1nc(-c2ccc3c(c2)CCN(CCC2CCC(NC(=O)/C=C/c4ccc(F)cc4)CC2)CC3)no1 (stereo unspecified) | 0.386 µM (active)

Row | Compound | Potency
17 | CCCCCCCCCCCC[N+](C)(C)CCCCCCCCCCCC | 4.33 µM (active)
18 | CC1(C)CCC(C)(C)c2cc(C(=O)Nc3ccc(C(=O)O)cc3)ccc21 | 24.3 µM (active)
19 | CC(C)=CCOc1ccc(/C=C/C(=O)c2ccc(OCC=C(C)C)cc2OCC(=O)O)cc1 | inactive
20 | CSc1ccc2c(c1)C(N1CCN(C)CC1)Cc1ccccc1S2 (stereo unspecified) | 5.96 µM (active)
21 | Oc1ccc2cc(SSc3ccc4cc(O)ccc4c3)ccc2c1 | 24.3 µM (active)
22 | O=C(Nc1cccc(C(F)(F)F)c1)c1cc(Br)cc(Br)c1O | 5.31 µM (active) and 6.11 µM (active)
23 | Cc1ccc(O)c(C(C)(C)C)c1 | 27.3 µM (active) and inactive
24 | CCCCCOC(=O)CCCC | inactive
25 | Clc1ccc2n[nH]nc2c1 | inactive
26 | CCc1cc(Cc2cc(CC)c(N)c(CC)c2)cc(CC)c1N | 61.1 µM (active)
27 | CCCCCCCCn1sc(Cl)c(Cl)c1=O | 0.433 µM (active)
28 | NNc1nc(-c2ccc([N+](=O)[O-])cc2)cs1 | 6.11 µM (active)
29 | O=c1[nH]sc2ccccc12 | 0.433 µM (active)
30 | CNCc1cc(F)ccc1Oc1ccc(Cl)c(Cl)c1 | 13.7 µM (active)
31 | C/C=C1/C(=O)C[C@H]2[C@@H]3CCC4=CC(=O)CC[C@]4(C)[C@H]3CC[C@]12C | 21.6 µM (active)
